For 39 molecules, activation and Potency results are on record in PubChem BioAssay (NCATS).

Several values for one entry are separate records, joined by “and”; a condition that tells them apart may be missing. Equal values may be shown once. Records with an inconclusive call do not appear. Unmarked numbers belong to inactive results. Activity calls are given as the source filed them. Calls follow the shape of the dose curve; as a rule, active = well fitted activation curve with a large enough effect; inconclusive = small, poorly fitted or top-dose-only effect; inactive = no such curve, though single readings can be large or run the other way. Residues, ends and D or L forms follow the SMILES beside them.
Potency is read from the fitted curve at half-maximal effect.

Sequence of Cellular tumor antigen p53 (Homo sapiens) (P04637 whole entry, looked up): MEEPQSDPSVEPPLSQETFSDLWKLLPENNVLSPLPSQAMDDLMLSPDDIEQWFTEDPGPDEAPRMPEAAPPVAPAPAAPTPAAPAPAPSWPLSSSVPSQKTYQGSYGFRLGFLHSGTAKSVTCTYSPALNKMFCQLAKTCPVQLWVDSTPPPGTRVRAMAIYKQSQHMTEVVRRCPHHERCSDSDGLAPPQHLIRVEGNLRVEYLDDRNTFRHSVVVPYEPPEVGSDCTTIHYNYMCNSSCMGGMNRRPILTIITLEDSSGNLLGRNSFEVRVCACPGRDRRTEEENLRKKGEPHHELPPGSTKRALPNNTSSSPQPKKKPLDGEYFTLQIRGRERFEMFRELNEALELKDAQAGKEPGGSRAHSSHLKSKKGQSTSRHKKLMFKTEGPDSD

This assay deals with Cellular tumor antigen p53 (Homo sapiens) (UniProt P04637). In words: Primary qHTS for small molecule compounds that upregulate eGFP-tagged delta133p53alpha (in N-terminal) cells. (AID 2060322). Also: nearly all actives have a fitted effect of over 75% in size.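 As to activation: series mostly up to about 56 µM; 0% = DMSO vehicle and 100% = reference activator.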 Conditions: NCI-H358 eGFP-delta133p53alpha fluorescence, 24 h; activation: active compounds read high. Put shortly:
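NCI-H358 cells pre-induced 24 h with 10 ng/ml doxycycline to express N-terminal eGFP-delta133p53alpha, then dosed 24 h at 37C without doxycycline; fixed, Hoechst-stained, GFP intensity by laser scanning cytometry, normalized to DMSO (0%) and 57.5 uM 5-azacytidine (100%).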
On to `O=C1C(CCS(=O)c2ccccc2)C(=O)N(c2ccccc2)N1c1ccccc1` (centres undefined), for which the activation was 15.1%.
With `O=C(CCCl)NCCc1ccccc1`, the activation is -4.18%.
Turning to `NC(=O)N1c2ccccc2CC(=O)c2ccccc21`, the activation is 19.2% and 34.6%.
Still for that read-out and setting: next, `CC(C(=O)O)c1ccc(C(=O)c2ccccc2)s1` (centres undefined): 0%; `CC(=O)Oc1ccc(C(=C2CCCCC2)c2ccc(OC(C)=O)cc2)cc1`: 9.6%.
Consider `OC[C@H]1O[C@@H](Oc2ccc(O)cc2)[C@H](O)[C@@H](O)[C@H]1O`, for which the activation is -6.58%.
On the same count and under the same terms, the result for `Cc1cnc(NS(=O)(=O)c2ccc(N)cc2)nc1` reads 2.82%.
On the same count and under the same terms, the result for `CCCN(CCC)S(=O)(=O)c1ccc(C(=O)O)cc1` reads 8.47%.
Consider `CCOC(=O)[C@H](CCc1ccccc1)N[C@@H](C)C(=O)N1[C@@H](C(=O)O)C[C@H]2CCC[C@@H]21`, for which the activation is 0.313%.
Same read-out and setting: the result for `Cc1cc(CC(=O)O)c(C)n1-c1ccc(Cl)cc1` reads 5.86%; that for `C[C@@H]1C[C@H]2[C@@H]3C[C@H](F)C4=CC(=O)C(Cl)=C[C@]4(C)[C@@]3(F)[C@@H](O)C[C@]2(C)[C@@]1(O)C(=O)CO`, -14.1%.
On to `CC(=O)c1ccc(O)c(C(N)=O)c1`, for which the activation is -19.8%.
Still for that read-out and setting: next, `NC(=O)NNc1ccccc1`: 0.565%; `N#Cc1ccc(-c2csc(NN=C3CCCC3)n2)cc1`: -8.94%; `O=C(CN1CCNCC1)NC1CCCCC1`: 7.53%.
As for `CCOC(N)=O`, the activation is -2.82%.
Regarding `COc1cc2nc(N3CCCCC3)nc(NC3CCN(C)CC3)c2cc1OC`, the Potency is 38.5 µM (active).
For the molecule `CNc1c2c(nn1C)CCCC2`, the activation was -18.4%.
In the case of `COC(=O)c1cccnc1`, the activation was -4.18%.
With `C[C@@H]1CN(CCCn2c3ccccc3c3ccccc32)C[C@H](C)N1`, the activation is 16.4%.
Take `CN1CCCN(C(=O)c2cccc(-c3ccc(C=C4C(=O)Nc5ccc(Cl)cc54)o3)c2)CC1`: the activation was 19.8%.
Same read-out and setting: the result for `O=C1NC(=O)C(=Cc2ccc3nccc(-c4ccncc4)c3c2)S1` reads 3.34%.
On the same count and under the same terms, the result for `CC(=O)O[C@H]1C[C@@H]2CC[C@H]3[C@H]4C[C@H]([N+]5(C)CCCCC5)[C@@H](OC(C)=O)[C@@]4(C)CC[C@@H]3[C@@]2(C)C[C@H]1N1CCCCC1` reads -4.56%; that for `Cc1c(N)cccc1C(F)(F)F`, -19.8%; that for `COc1ccc(C(=O)NCc2ccc(OCCN(C)C)cc2)cc1OC`, -28.8%.
Take `O=C1CC(c2ccc(Cl)cc2)CC(=O)N1`: the activation was -11.9%.
Turning to `CC(=O)N[C@@H](CO)C(=O)N[C@@H](CC(=O)O)C(=O)N[C@@H](CCCCN)C(=O)N1CCC[C@H]1C(=O)O` (Ac-SDKP-OH), the activation is -24.3%.
On to `CN(C(=O)C(Cl)Cl)c1ccc(OC(=O)c2ccco2)cc1`, for which the activation was 5.02%.
On to `CCN1CCCC1CN` (centres undefined), for which the activation was 3.35%.
For `COc1cc2nc(-c3cc(F)ccc3O)nc(N[C@@H]3CNC[C@@H]3C(C)(C)O)c2cc1OC`, the Potency is 34.3 µM (active).
For the molecule `Cc1[nH]c(C=C2C(=O)Nc3ccccc32)c(C)c1CCC(=O)O`, the Potency is 24.3 µM (active).
As for `Cc1cccn2c(=O)c(-c3nnn[nH]3)cnc12`, the activation was -7.34%.
Same read-out and setting: the result for `C[N+]1(CC2COC(c3ccccc3)(C3CCCCC3)O2)CCCCC1` (centres undefined) reads 10.9%; that for `COC(=O)/C=C\C(=O)OC`, -9.6%; that for `CCCNC(C)C(=O)Nc1c(C)csc1C(=O)OC` (centres undefined), -37.9%.
Still for that read-out and setting: the result for `CC(C)C[C@@H](N)C(=O)O` reads -14.2%; that for `CCCCCC[C@@H](CCC)C(=O)O`, -13.4%; that for `C[C@]12CCC3=C4CCC(=O)C=C4CC[C@@H]3[C@H]1CC[C@@]2(O)CC#N`, 7.95%.
In the case of `O=C1OCCN1/N=C/c1ccc([N+](=O)[O-])o1`, the activation is -3.35%.
